Measurements as given in the supplement of paper PMC10849652.
Targets with a hit are over-represented here; the source holds about 8,800 in all. About 0.5% of all pairs of compound and target were hits. A number with no mark means an inactive call.

What was measured:
Test in all cases: log2 fold change, soluble protein after heating vs DMSO (PISA); higher = thermal stabilisation; K562 lysate, 10 uM; active = over 0.2 and 3.5 SD of the protein, either way, in both replicates (recomputed)
[1] = compound: C#Cc1cccc(Nc2ncnc3cc(OCCOC)c(OCCOC)cc23)c1 [erlotinib]
In short: (§1)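 Dounce homogenisation of K562 pellets in PBS pH 7.4 with 1 mM MgCl2 produced a crude extract, used at 1 mg/mL protein. Exposure to 10 μM compound lasted 30 min, and aliquots were then heated for 3 min across 48°C-58°C, pooled and brought to 0.5% NP-40 at 4°C. The supernatant after 21,000xg for 90 min was quantified by TMTpro 16plex LC-MS/MS with channel sums equalised. Duplicate values are given as log-two fold change in thermal stability relative to solvent controls.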

[2] = compound: C/C(=N\NC(=O)C1=CC(=CC=C1)S(=O)(=O)N2CCOCC2)/C3=C(C=CC(=C3)Cl)O
In short: as §1

[3] = compound: C1=CC(=CC=C1C2=NC3=C(N2)C=C(C=C3)C(=O)N)OC4=CC=C(C=C4)Cl
In short: as §1

[4] = compound: C1=CC2=C(C=CC(=C2)/C=C\3/C(=O)NC(=NCC4=CC=CS4)S3)N=C1
In short: as §1

[5] = compound: C1=CC2=NC=CN=C2C=C1/C=C/3\C(=O)NC(=O)S3
In short: as §1

[6] = compound: C1=CC=C(C=C1)C2=NC(=C(N2)C3=CC=NC=C3)C4=CC(=C(C=C4)Cl)O
In short: as §1

[7] = compound: C1=CC=C2C(=C1)C3=NNC4=CC=CC(=C43)C2=O
In short: as §1

[8] = compound: C1CCN(C1)C(=O)NC2=CC=CC(=C2)NC3=NC=C(C(=N3)NCCC4=CN=CN4)Br
In short: as §1

[9] = compound: C1CN(CCC1(CC2=CC=C(C=C2)Cl)N)C3=NC=NC4=C3C=CN4
In short: as §1

[10] = compound: C1COCCN1CCN2C3=CC=CC=C3N=C2NC(=O)C4=CC(=CC=C4)[N+](=O)[O-] [IRAK-1-4 Inhibitor I]
In short: as §1

[11] = compound: C=CC(=O)N1CCC[C@@H](n2nc(-c3ccc(Oc4ccccc4)cc3)c3c(N)ncnc32)C1 [ibrutinib]
In short: as §1

[12] = compound: CC(=O)c1cnc2ccc(-c3cc(Cl)c(O)c(Cl)c3)nc2c1N[C@H]1CC[C@H](CN(C)C)CC1
In short: as §1

[13] = compound: CC(C)(C)Cn1c(N)nc2ccc(-c3[nH]c(C(C)(C)C)nc3-c3ccc(F)cc3)nc21 [ralimetinib]
In short: as §1

[14] = compound: CC(C)(O)CC(=O)NCCn1ccc2ncnc(Nc3ccc(Oc4cccc(C(F)(F)F)c4)c(Cl)c3)c21
In short: as §1

[15] = compound: CC(C)C1=C2N=C(C=C(N2N=C1)NCC3=CC=CC=C3)NCCCCCCN
In short: as §1

[16] = compound: CC1=C(C(CC(=O)N1)C2=CC=C(C=C2)C(F)(F)F)C(=O)NC3=C(C=C4C(=C3)C=NN4)F
In short: as §1

[17] = compound: CC1=C(C2=C(C=C1)C(=O)C3=CC=CC=C3N2CCCN)C
In short: as §1

[18] = compound: CC1=C(C=C(C=C1)NC(=O)C2=CC(=CC=C2)C(C)(C)C#N)NC3=CC4=C(C=C3)N=CN(C4=O)C
In short: as §1

[19] = compound: CC1=C(C=C(C=C1)NC(=O)C2=CC(=CC=C2)N(C)C)NC(=O)C3=CC=C(C=C3)O
In short: as §1

[20] = compound: CC1=CC=C(C=C1)SC2=C3C=C(SC3=CN=C2)C(=O)N
In short: as §1

UniProt Q9UNA0, sequence (Q9UNA0 whole entry, looked up): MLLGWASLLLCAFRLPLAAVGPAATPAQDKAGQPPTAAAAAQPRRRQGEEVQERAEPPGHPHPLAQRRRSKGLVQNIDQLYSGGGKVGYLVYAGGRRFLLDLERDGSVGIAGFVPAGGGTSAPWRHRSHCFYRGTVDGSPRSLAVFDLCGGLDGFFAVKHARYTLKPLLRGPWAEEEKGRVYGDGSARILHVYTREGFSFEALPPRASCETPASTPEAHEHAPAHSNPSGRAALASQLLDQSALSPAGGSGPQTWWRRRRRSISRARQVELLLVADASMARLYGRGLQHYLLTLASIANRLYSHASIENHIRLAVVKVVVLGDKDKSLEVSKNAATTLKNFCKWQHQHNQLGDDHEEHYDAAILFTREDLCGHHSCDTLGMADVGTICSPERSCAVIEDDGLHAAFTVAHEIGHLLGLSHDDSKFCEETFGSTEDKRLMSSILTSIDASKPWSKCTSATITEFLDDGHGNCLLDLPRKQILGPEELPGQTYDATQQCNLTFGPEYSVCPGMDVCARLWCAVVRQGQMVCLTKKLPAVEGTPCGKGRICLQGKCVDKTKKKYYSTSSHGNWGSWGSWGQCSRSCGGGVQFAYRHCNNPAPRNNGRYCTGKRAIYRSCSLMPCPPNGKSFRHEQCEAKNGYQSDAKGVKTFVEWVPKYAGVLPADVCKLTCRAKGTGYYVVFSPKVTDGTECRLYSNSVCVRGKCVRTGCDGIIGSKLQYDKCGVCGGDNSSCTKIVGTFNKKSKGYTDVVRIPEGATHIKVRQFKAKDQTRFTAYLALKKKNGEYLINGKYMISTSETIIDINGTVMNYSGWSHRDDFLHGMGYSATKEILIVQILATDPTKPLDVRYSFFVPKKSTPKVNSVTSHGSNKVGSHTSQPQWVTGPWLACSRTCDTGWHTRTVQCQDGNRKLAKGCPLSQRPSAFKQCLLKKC
UniProt P31749, sequence (P31749 whole entry, looked up): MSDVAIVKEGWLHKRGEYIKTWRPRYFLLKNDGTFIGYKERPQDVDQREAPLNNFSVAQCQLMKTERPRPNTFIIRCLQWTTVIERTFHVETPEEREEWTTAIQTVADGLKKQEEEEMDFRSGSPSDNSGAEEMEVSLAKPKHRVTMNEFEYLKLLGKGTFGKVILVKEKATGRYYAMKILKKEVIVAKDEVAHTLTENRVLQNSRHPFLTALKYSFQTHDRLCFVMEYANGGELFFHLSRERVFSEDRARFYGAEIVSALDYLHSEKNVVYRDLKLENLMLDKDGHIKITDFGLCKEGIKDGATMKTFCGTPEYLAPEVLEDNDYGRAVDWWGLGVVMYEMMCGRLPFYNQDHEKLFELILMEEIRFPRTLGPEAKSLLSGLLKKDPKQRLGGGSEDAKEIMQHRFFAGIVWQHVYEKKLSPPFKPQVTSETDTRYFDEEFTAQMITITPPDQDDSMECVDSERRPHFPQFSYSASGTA
UniProt Q9UPW5, sequence (Q9UPW5 whole entry, looked up): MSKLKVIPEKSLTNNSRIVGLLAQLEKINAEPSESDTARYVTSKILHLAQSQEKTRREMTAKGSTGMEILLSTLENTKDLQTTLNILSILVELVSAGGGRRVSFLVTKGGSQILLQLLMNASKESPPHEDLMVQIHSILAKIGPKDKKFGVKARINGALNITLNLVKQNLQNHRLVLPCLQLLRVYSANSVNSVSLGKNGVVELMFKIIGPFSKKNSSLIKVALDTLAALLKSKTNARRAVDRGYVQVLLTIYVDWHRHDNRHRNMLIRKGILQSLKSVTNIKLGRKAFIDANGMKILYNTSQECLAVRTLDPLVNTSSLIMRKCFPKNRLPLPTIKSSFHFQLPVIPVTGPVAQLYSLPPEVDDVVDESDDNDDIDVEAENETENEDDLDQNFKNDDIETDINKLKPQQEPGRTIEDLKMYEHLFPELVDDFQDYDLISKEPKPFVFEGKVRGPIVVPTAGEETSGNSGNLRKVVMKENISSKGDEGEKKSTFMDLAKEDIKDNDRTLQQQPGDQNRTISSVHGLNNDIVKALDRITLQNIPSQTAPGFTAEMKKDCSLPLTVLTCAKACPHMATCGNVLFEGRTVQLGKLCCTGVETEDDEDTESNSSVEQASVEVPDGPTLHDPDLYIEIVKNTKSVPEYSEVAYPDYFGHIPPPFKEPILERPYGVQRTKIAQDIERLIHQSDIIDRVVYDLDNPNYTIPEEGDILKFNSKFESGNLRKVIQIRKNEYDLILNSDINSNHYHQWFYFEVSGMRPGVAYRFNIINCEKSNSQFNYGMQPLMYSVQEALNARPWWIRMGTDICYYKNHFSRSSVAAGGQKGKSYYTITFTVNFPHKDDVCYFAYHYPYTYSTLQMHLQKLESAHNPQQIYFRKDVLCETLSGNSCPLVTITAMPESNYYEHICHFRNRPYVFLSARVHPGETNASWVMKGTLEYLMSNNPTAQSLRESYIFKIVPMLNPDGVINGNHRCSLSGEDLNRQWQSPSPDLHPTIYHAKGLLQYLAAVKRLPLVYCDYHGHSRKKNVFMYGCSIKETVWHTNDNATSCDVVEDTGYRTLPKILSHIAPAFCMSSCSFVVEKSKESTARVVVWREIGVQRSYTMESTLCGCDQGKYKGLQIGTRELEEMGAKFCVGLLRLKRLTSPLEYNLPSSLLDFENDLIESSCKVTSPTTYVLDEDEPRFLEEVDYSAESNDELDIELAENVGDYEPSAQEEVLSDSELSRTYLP
UniProt Q13155, sequence (Q13155 whole entry, looked up): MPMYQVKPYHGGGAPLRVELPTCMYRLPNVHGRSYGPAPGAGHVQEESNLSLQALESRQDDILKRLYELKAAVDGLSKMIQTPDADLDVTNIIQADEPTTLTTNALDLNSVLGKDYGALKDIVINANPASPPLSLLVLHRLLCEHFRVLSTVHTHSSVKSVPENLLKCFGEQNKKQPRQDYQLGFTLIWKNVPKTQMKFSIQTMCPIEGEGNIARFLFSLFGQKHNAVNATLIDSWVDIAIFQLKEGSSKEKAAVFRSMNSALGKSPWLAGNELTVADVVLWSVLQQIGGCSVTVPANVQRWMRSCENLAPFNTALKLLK
UniProt Q02252, sequence (Q02252 whole entry, looked up): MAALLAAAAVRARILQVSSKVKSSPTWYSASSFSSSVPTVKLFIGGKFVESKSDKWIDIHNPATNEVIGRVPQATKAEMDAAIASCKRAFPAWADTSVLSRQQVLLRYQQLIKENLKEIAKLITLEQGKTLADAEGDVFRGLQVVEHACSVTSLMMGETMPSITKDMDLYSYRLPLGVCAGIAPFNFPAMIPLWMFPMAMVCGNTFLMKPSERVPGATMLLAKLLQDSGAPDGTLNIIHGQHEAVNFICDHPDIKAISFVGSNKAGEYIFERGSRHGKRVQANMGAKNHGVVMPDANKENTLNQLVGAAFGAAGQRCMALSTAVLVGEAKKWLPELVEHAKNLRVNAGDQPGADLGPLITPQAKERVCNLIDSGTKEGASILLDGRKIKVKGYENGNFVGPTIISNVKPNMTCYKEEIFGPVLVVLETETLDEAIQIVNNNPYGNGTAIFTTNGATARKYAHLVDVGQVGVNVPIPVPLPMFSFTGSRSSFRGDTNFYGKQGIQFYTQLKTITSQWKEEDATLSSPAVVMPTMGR
UniProt Q9NP73, sequence (Q9NP73 whole entry, looked up): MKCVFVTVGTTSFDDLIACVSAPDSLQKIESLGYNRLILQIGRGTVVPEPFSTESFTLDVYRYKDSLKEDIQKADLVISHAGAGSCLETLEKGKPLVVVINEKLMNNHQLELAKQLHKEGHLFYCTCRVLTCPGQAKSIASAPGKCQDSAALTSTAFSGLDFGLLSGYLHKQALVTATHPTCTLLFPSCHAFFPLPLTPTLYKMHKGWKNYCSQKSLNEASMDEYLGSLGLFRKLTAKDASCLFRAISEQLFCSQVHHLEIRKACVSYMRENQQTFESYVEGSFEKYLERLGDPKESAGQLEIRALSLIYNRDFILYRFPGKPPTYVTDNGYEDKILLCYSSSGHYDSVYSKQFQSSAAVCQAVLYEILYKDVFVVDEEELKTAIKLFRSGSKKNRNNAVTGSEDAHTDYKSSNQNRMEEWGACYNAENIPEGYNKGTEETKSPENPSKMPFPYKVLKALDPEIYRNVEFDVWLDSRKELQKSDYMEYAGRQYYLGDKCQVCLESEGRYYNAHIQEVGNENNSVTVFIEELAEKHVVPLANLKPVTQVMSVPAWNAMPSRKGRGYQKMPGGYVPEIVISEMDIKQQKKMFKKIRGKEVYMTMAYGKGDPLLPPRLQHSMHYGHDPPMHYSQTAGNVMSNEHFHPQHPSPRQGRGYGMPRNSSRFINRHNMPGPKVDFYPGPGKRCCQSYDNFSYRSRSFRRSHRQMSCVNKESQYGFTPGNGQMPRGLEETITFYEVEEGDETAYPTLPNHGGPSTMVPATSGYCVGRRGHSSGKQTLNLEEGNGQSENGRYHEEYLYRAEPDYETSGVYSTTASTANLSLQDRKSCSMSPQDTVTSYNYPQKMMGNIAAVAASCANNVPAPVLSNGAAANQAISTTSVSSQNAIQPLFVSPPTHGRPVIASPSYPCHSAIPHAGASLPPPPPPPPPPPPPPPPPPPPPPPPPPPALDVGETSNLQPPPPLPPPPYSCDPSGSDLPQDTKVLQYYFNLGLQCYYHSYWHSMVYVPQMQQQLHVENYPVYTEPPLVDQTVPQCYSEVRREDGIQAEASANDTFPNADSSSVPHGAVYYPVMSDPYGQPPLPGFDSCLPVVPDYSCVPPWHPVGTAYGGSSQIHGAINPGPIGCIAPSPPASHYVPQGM
UniProt Q9Y303, sequence (Q9Y303 whole entry, looked up): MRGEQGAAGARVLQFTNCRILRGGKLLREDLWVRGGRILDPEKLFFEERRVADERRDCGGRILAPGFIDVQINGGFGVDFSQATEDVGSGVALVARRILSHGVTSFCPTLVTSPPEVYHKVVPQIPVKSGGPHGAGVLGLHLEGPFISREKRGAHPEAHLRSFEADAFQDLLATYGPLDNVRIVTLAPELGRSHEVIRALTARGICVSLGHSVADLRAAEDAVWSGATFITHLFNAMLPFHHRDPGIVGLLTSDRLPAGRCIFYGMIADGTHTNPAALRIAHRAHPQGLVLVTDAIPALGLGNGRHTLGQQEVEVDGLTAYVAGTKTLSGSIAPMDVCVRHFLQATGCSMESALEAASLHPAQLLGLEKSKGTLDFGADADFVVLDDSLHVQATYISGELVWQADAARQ

| Target | log2 fold change [1] | log2 fold change [2] | log2 fold change [3] | log2 fold change [4] | log2 fold change [5] | log2 fold change [6] | log2 fold change [7] | log2 fold change [8] | log2 fold change [9] | log2 fold change [10] | log2 fold change [11] | log2 fold change [12] | log2 fold change [13] | log2 fold change [14] | log2 fold change [15] | log2 fold change [16] | log2 fold change [17] | log2 fold change [18] | log2 fold change [19] | log2 fold change [20] |
| --- | --- | --- | --- | --- | --- | --- | --- | --- | --- | --- | --- | --- | --- | --- | --- | --- | --- | --- | --- | --- |
| APEX1 (UniProt P27695) | 0.026 | 0.011 | -0.011 | 0.016 | 0 | 0.004 | -0.072 | 0 | 0.003 | -0.007 | 0.048 | -0.001 | -0.014 | 0.026 | 0.006 | 0.001 | -0.02 | -0.011 | 0.01 | 0.019 |
| ACTBL2 (UniProt Q562R1) | -0.037 | -0.163 | 0.02 | 0.043 | 0.118 | 0.004 | 0.024 | 0.064 | 0.109 | -0.006 | 0.001 | -0.016 | 0.006 | 0.082 | -0.034 | 0.086 | 0.069 | -0.043 | 0.017 | 0.123 |
| ALDH6A1 (UniProt Q02252) | -0.03 | 0.064 | -0.04 | -0.068 | -0.179 | 0.043 | -0.031 | -0.022 | 0.015 | 0.024 | 0.128 | -0.006 | -0.064 | -0.043 | 0.008 | -0.088 | -0.191 | 0.025 | -0.066 | -0.02 |
| ANP32A (UniProt P39687) | -0.147 | 0.075 | -0.199 | -0.012 | 0.012 | 0.006 | 0.018 | 0.026 | -0.008 | 0.013 | 0.003 | -0.003 | 0.002 | 0.188 | -0.041 | -0.029 | 0.079 | -0.025 | -0.046 | -0.018 |
| AGTPBP1 (UniProt Q9UPW5) | -0.033 | -0.084 | 0.027 | -0.029 | 0.042 | -0.053 | -0.039 | -0.017 | 0.005 | 0.022 | -0.255 | 0.001 | 0.013 | -0.058 | 0.008 | -0.026 | 0.051 | 0.077 | 0.005 | 0.012 |
| AMDHD2 isoform 3 (UniProt Q9Y303) | -0.013 | -0.045 | 0.06 | -0.038 | 0.028 | -0.01 | -0.003 | 0.022 | 0.044 | 0.018 | 0.032 | 0.006 | -0.059 | -0.025 | -0.011 | 0.009 | 0.013 | -0.015 | -0.017 | -0.017 |
| APOB (UniProt P04114) | -0.028 | -0.001 | -0.032 | -0.029 | -0.021 | 0 | -0.055 | -0.067 | 0.015 | 0.097 | -0.025 | -0.016 | -0.052 | -0.195 | 0.011 | -0.02 | -0.089 | 0.063 | -0.005 | -0.036 |
| AKT1 (UniProt P31749) | -0.008 | 0.042 | -0.004 | 0.121 | 0.019 | 0.059 | 0.018 | -0.034 | 0.03 | -0.005 | 0.028 | 0.013 | 0.005 | -0.023 | 0.009 | 0.003 | -0.009 | 0 | -0.006 | 0.019 |
| ACOX1 isoform 2 (UniProt Q15067) | -0.01 | -0.023 | 0.007 | 0.007 | 0.01 | 0.011 | -0.017 | -0.007 | 0.024 | 0.081 | 0.036 | 0.052 | 0.098 | -0.044 | -0.013 | -0.016 | -0.043 | 0.001 | -0.026 | -0.024 |
| ASNS (UniProt P08243) | 0.024 | 0.067 | -0.019 | -0.007 | 0.017 | -0.023 | -0.018 | 0.016 | 0.038 | 0.011 | 0.012 | 0.015 | -0.014 | 0.012 | 0.052 | -0.017 | 0.04 | 0.016 | 0.014 | 0.047 |
| AMD1 (UniProt P17707) | 0.019 | 0.011 | -0.091 | -0.075 | 0.055 | 0.061 | 0.011 | 0.114 | -0.156 | -0.036 | -0.031 | 0.464 (active) | -0.02 | -0.013 | -0.054 | 0.019 | -0.015 | 0.155 | -0.023 | -0.119 |
| ANKRD52 (UniProt Q8NB46) | 0.056 | -0.288 | 0.026 | -0.011 | 0.021 | 0.013 | -0.092 | 0.008 | 0.072 | 0.051 | 0.01 | -0.089 | -0.002 | -0.025 | 0.022 | 0.007 | -0.058 | 0.011 | 0.047 | -0.363 (active) |
| ALG13 (UniProt Q9NP73) | 0.022 | -0.014 | 0.049 | -0.008 | -0.048 | 0.047 | -0.032 | -0.01 | 0.083 | -0.02 | 0.118 | 0.037 | 0.008 | 0.026 | 0.022 | 0.065 | -0.025 | 0.063 | 0.012 | -0.001 |
| APAF1 (UniProt O14727) | 0.005 | 0.084 | -0.054 | 0.019 | -0.016 | -0.029 | -0.003 | 0.022 | 0.015 | -0.021 | 0.027 | 0.063 | 0.031 | -0.04 | 0.009 | 0.008 | -0.005 | 0.003 | 0.002 | 0.022 |
| AIMP2 (UniProt Q13155) | 0.021 | 0.062 | -0.01 | 0.006 | 0.002 | -0.016 | -0.001 | 0.014 | -0.036 | 0.008 | 0 | 0.013 | 0.044 | 0.015 | 0.044 | 0.002 | 0.018 | -0.005 | 0.019 | 0.028 |
| ADAMTS5 (UniProt Q9UNA0) | 0.027 | 0.004 | 0.044 | -0.05 | -0.046 | 0.049 | -0.001 | 0.058 | 0.073 | 0.123 | 0.032 | -0.057 | -0.016 | -0.186 | -0.011 | 0.008 | -0.067 | 0.093 | -0.031 | -0.076 |
